The full list was thinned out, with hits kept by preference.
TDP1 cell CPT: growth inhibition of DT40 Tdp1-/-;hTDP1 cells with camptothecin (screen for TDP1 inhibitors); chicken DT40 Tdp1-/-;hTDP1 cells + 20 nM CPT, ATP luminescence, 48 h; Potency, µM (titrated, usually from 46.2 µM), without a hit: top-dose activity change, negative = growth inhibition, hits mostly inhibitors; hit rate 12% among 420,000; also: potency is read from the fitted curve at half-maximal effect; nearly all actives have a fitted effect of over 55% in size
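Chicken DT40 Tdp1-/- cells complemented with human TDP1, 400 cells/well, exposed to compounds plus 20 nM camptothecin for at least 48 h at 37 C; viability read as ATP content by CellTiter-Glo luminescence.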
12-LOX inh: inhibitors of human 12S-lipoxygenase ALOX12; Potency, µM (doses to about 108 µM), inactives show top-dose activity change, negative = inhibition, usual class: inhibitors; purified 12hLO, xylenol orange hydroperoxide absorbance; hit rate 1.1% among 580,000; P18054; also: potency is read from the fitted curve at half-maximal effect
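Hydroperoxide product was detected by ferrous iron/xylenol orange as the 573 to 405 nm absorbance ratio. Arachidonic acid at 40 uM (final) was turned over for 30 min at room temperature by 150 nM human 12hLO, pH 7.0 Hepes buffer, after 15 min compound preincubation.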
IL-1B inflam inh: inflammasome signaling inhibition, IL-1 beta readout; THP-1 LPS/ATP IL-1B secretion, AlphaLISA, 16 h; active compounds read low; activity change, % at 57.5 µM; hit rate 4.7% among 360,000; AID 743279; in the data active = activity change below about -50%; inconclusive = mostly about -30% to -49%
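Secreted IL-1B measured by AlphaLISA bead assay after 16 h compound exposure of THP-1 cells; compounds (final up to 57.5 uM) added 1 h before LPS (250 ng/mL) and ATP (1.25 mM) stimulation; lower signal means less secretion.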
HT1080 IDH1KD tx: kills HT-1080 cells with IDH1 knockdown | hit rate 2% among 360,000 | HT-1080 IDH1 knockdown viability, ATP luminescence, 48 h | Potency, µM (series often up to 46.1 µM), for the others: at the top dose activity, negative = toxicity, actives largely listed as cytotoxic;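 also: potency is read from the fitted curve at half-maximal effect; 0% = DMSO wells and -100% = cell-free medium wells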
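Assay cells: HT-1080 with IDH1 knockdown, 750 per well, RPMI/5% FBS. Exposure: 48 h at 37 °C following 2 h pre-incubation. Read: CellTiter-Glo luminescence; fitted concentration-response, curve class assigned.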
DT40 TDP1 no CPT: qHTS for Inhibitors of human tyrosyl-DNA phosphodiesterase 1 (TDP1): qHTS in cells in absence of CPT | Potency, µM (top dose mostly 46.2 µM), for the others: at the highest dose activity change, negative = growth inhibition, actives largely listed as inhibitors | hit rate 15% among 420,000 | AID 686978, 2013 | DT40 Tdp1-/- hTDP1 cells, no CPT, ATP luminescence, 48 h; also: potency is read from the fitted curve at half-maximal effect; nearly all actives have a fitted effect of over 55% in size
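Cells were dispensed at 400 per well, compounds added by pin tool, plates incubated ≥48 hr at 37 °C, then CellTiter-Glo added for 30 min at room temperature before luminescence reading. Line: DT40 Tdp1-/- complemented with hTDP1; camptothecin omitted.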
HT1080-NT tox: kills 2HG-producing HT-1080-NT fibrosarcoma cells; Potency, µM (highest dose often 46.1 µM), without a hit: at the top dose activity, negative = less viability, hits mostly cytotoxic; hit rate 1.6% among 360,000; HT-1080-NT fibrosarcoma viability, CellTiter-Glo ATP luminescence, 48 h;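 also: NT is the 2HG producing partner of a matched IDH1 knockdown line; potency is read from the fitted curve at half-maximal effect; 0% = DMSO-treated cells and -100% = media-only wells without cells; nearly all actives have a fitted effect of over 55% in size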
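Toxicity toward the 2HG-producing NT line was scored as %Activity, normalised to DMSO and no-cell wells, from CellTiter-Glo luminescence after 48 hours' treatment.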
Numbers without * were called inactive; [ ] = dose if it differs, or a comment. Unless noted, calls follow the shape of the dose curve; as a rule, active = well fitted curve in the direction sought with a large enough effect; inconclusive = small, poorly fitted or top-dose-only effect, or another doubt; inactive = no such curve, though single readings can be large; an effect the other way counts as inactive or inconclusive. Unless noted, % is scaled to controls: 0 for no effect and ±100 for the full control effect.

How did CC(=O)c1ccc(NC(=O)CCCSc2nc(-c3ccco3)cc(C(F)(F)F)n2)cc1 do in these assays?
TDP1 cell CPT: 23µM*; 12-LOX inh: -21%; DT40 TDP1 no CPT: 16µM*

What do the screens show for `COc1ccc2nc(NC(=S)N(C)C)sc2c1`?
TDP1 cell CPT: 4.6µM*; 12-LOX inh: 7.9µM*; IL-1B inflam inh: 95; HT1080 IDH1KD tx: -20%; DT40 TDP1 no CPT: 4.6µM*; HT1080-NT tox: -2%

Results for O=Cc1ccc(I)cc1 ?
TDP1 cell CPT: 1.6µM*; DT40 TDP1 no CPT: 4µM*

How did c1nc(NC2CC2)c2cc(-c3ccoc3)ccc2n1 do in these assays?
TDP1 cell CPT: inconclusive; 12-LOX inh: inconclusive; DT40 TDP1 no CPT: -25%

Results for NC(=O)CC(NC(=O)c1cccc(Br)c1)c1ccc(N2CCC(Br)CC2)c([N+](=O)[O-])c1 (stereo unspecified) ?
TDP1 cell CPT: 21µM*; 12-LOX inh: inconclusive; IL-1B inflam inh: 1; HT1080 IDH1KD tx: 1%; DT40 TDP1 no CPT: inconclusive; HT1080-NT tox: 3%

Results for COc1ccc(CNC(=O)c2sc3nc4c(c(C(F)(F)F)c3c2N)CCC4)cc1OC ?
TDP1 cell CPT: inconclusive; 12-LOX inh: -18%; IL-1B inflam inh: inconclusive; HT1080 IDH1KD tx: 2%; DT40 TDP1 no CPT: 16µM*; HT1080-NT tox: 6%

What do the screens show for `COc1ccccc1-c1nnc(NC(=O)CCS(=O)(=O)c2ccc(F)cc2)o1`?
TDP1 cell CPT: 8.2µM*; 12-LOX inh: 10%; IL-1B inflam inh: -24; HT1080 IDH1KD tx: -18%; DT40 TDP1 no CPT: 9.2µM*; HT1080-NT tox: -16%

What do the screens show for `Cc1ccc(C(=O)NCCC2=CCCCC2)cc1C`?
12-LOX inh: -38%

What do the screens show for `O=C(c1ccc(F)cc1Cl)N1Cc2cnn(Cc3ccc(F)cc3)c2C1`?
12-LOX inh: 0%

What do the screens show for `COc1cc(C(=O)Nc2ccc3sc(NC(C)=O)nc3c2)cc(OC)c1OC`?
12-LOX inh: 40%

How did CC(=O)Nc1ccc(NC(=O)c2c[nH]c3ccc(F)cc3c2=O)cc1 do in these assays?
12-LOX inh: -4%

How did NCCCCCc1nnc(SCc2ccc(Cl)c(Cl)c2)o1 do in these assays?
TDP1 cell CPT: 1%; 12-LOX inh: 0%; IL-1B inflam inh: 10; HT1080 IDH1KD tx: 0%; DT40 TDP1 no CPT: 1%; HT1080-NT tox: 5%

What do the screens show for `COc1cn(-c2ccccc2)nc1C(=O)Nc1ccccc1`?
TDP1 cell CPT: 4%; 12-LOX inh: -10%; IL-1B inflam inh: -55*; HT1080 IDH1KD tx: -22%; DT40 TDP1 no CPT: -29%; HT1080-NT tox: -1%

What do the screens show for `Cc1ccc2nc(-c3ccccc3)c(Cc3ccccc3C(F)(F)F)n2c1`?
TDP1 cell CPT: 16µM*; 12-LOX inh: -1%; IL-1B inflam inh: -13; HT1080 IDH1KD tx: inconclusive; DT40 TDP1 no CPT: inconclusive; HT1080-NT tox: inconclusive
